The source of these data is publication PMC12864922, “TDP-43 directly inhibits mRNA accumulation in neurites through modulation of mRNA stability”.

In all, about 9,900 sequences were measured (“r (bound/input frequency ratio)”: median about 0.7, highest 2% from about 6.5 on). The entries come from a sample that favours the highest values as a whole.

B1: ENSMUSG00000004113.485|Cacna1b (ssRNA)
RNA: GGGAGUUCUACAGUCCGACGAUCGCUUCGAUAUCCGCAUGCUACCUUUGACUAGUUUGCUGCCUGAAUAAUAUUUACAAACUAAACUUUGGAUUCUGCUCUUGUUUCUACAAUGAUUUUUUGUAUAAAGCAAAGUCCUUGGAUUAAAUAAAAACAACCCAAAAAAAAAAUCAAAAUCAAAACCCAGGAUGCAACUGGGUGAUACCUGAGGACAGUGUGUCUCAGUGCGUCGGUGGAGAGGGUAUACUGCCAGGAGAGCUCAAGAAAAAUUGAGAACUUCAGCAAAGUGCCUGUGAGCACUUGGCUCUUGCGGUCGCACUAGUGUGGAAUUCUCGGGUGUCAAGG
B2: ENSMUSG00000035202.103|Lars2|4:8 (ssRNA)
RNA: GGGAGUUCUACAGUCCGACGAUCGCUUCGAUAUCCGCAUGCUAGCUACACACUCCAGUGUCUUUUACCAUCACAGGCCCUGGCUCUGUGCUACCUCCCUAGAAUACCUGUGGUUCAUCACCUUCAGCUCACACUCCAUUCAGACAAUGCUCACUUAGGCCUACAAGCAAGGGAGAGGCUUAAGCACAAGGUCUUUAAGCUUGAUACUGUGCCUGGUCUCAAUGCCUAGAAAUUCCAACUUAACUGUCGCUAUCAUAAAGGAUUUUAAAUUUUUUUACAAGUGAGAACCUAGCAUGUCAAGGUCCUCUUGCGGUCGCACUAGUGUGGAAUUCUCGGGUGUCAAGG
B3: ENSMUSG00000022095.200|Fam160b2 (ssRNA)
RNA: GGGAGUUCUACAGUCCGACGAUCGCUUCGAUAUCCGCAUGCUACCACCUCUCGAAGCCGGGCACAGGUUGCCAGGAGGUGACAUGAAAGAGGAGGAAACUCCAUGACCUCUACAUCCCCCGCAGUCCUCCCAGCGGGGGAGGACUUCUCUGCUGCUCCGAAGAACAUCAUGCACUCCUGUGUGUGUGUGUGAGUGUGUGUGUGUGUGUGUGUGUGUGUGUGUGUGUAUGUGUGUGUAUAUGUGUGUGUGUGUGUGUAUGUGUGUGUGUGUGUGUGAGUGAGUGUGUGUGUGUGUGUGUGUGUGCUCUUGCGGUCGCACUAGUGUGGAAUUCUCGGGUGUCAAGG
B4: ENSMUSG00000022095.202|Fam160b2 (ssRNA)
RNA: GGGAGUUCUACAGUCCGACGAUCGCUUCGAUAUCCGCAUGCUAGCCGGGCACAGGUUGCCAGGAGGUGACAUGAAAGAGGAGGAAACUCCAUGACCUCUACAUCCCCCGCAGUCCUCCCAGCGGGGGAGGACUUCUCUGCUGCUCCGAAGAACAUCAUGCACUCCUGUGUGUGUGUGUGAGUGUGUGUGUGUGUGUGUGUGUGUGUGUGUGUGUAUGUGUGUGUAUAUGUGUGUGUGUGUGUGUAUGUGUGUGUGUGUGUGUGAGUGAGUGUGUGUGUGUGUGUGUGUGUGUGAGUGUGUGUGCUCUUGCGGUCGCACUAGUGUGGAAUUCUCGGGUGUCAAGG
B5: ENSMUSG00000022095.199|Fam160b2 (ssRNA)
RNA: GGGAGUUCUACAGUCCGACGAUCGCUUCGAUAUCCGCAUGCUACCCAUGCCACCUCUCGAAGCCGGGCACAGGUUGCCAGGAGGUGACAUGAAAGAGGAGGAAACUCCAUGACCUCUACAUCCCCCGCAGUCCUCCCAGCGGGGGAGGACUUCUCUGCUGCUCCGAAGAACAUCAUGCACUCCUGUGUGUGUGUGUGAGUGUGUGUGUGUGUGUGUGUGUGUGUGUGUGUGUAUGUGUGUGUAUAUGUGUGUGUGUGUGUGUAUGUGUGUGUGUGUGUGUGAGUGAGUGUGUGUGUGUGUGUGCUCUUGCGGUCGCACUAGUGUGGAAUUCUCGGGUGUCAAGG
B6: ENSMUSG00000032194.22|Kank2 (ssRNA)
RNA: GGGAGUUCUACAGUCCGACGAUCGCUUCGAUAUCCGCAUGCUAUCCCUCUGUCCCAUUCUGCCUCGGCAUUCCUCAGCCCCUGAACUUCCCUGAGGGAGCCCUGACAUCUACCAGGCUCAAGCUCCUGGAAGCCUUUCCCAGCACCCUGGGUUCAAAGCCAGAAAGCCAAGCUACAUUCUCCUCCCAGUUGGCACCAGUUGACAACGCCUUGGGUGUGGGUUUCUUGUAAAGAACAUAGAGAACAAUCAGCCGGCAAUUAUGGGAGGAGGAAGGGGGGGCAAGAAGAGAAAAUACUGUAUUCUCUCUUGCGGUCGCACUAGUGUGGAAUUCUCGGGUGUCAAGG
B7: ENSMUSG00000035202.148|Lars2 (ssRNA)
RNA: GGGAGUUCUACAGUCCGACGAUCGCUUCGAUAUCCGCAUGCUAUCUCCAACACGAAAAAAGCAAGGCAACUCUACCAAAGAAACUAAUUACAUACUUGUAUUCCCAAUAUGUGAGAAGCUGAGGAAGGAGGAUCAUGAGUUUAAAGCCAUCCUUGGUUACAUGAGACUCUUGUCUCAAAGAACUACCAGGGAUCCUAAUGGACAACAAAGGUUGAAAACCAUUGAAUUAAUAAAUGUUGUGAACCAUAAUUUCUACCCAGUCCUUCUUCCUUCAUUUUCAUCUCAUCUGGGAUAAGUUUAGCCCUCUUGCGGUCGCACUAGUGUGGAAUUCUCGGGUGUCAAGG
B8: ENSMUSG00000043670.75|Diras1 (ssRNA)
RNA: GGGAGUUCUACAGUCCGACGAUCGCUUCGAUAUCCGCAUGCUAUUUGAUCCCUGUGGAUCUGAAAACAGGGACCUGGCUAAGGAACUGCUCAUCCCAGUCAGGCCCAGAGAGGUUACCUUGCCUCUCCAUCUCUGUCCCUGUGUGCCCAGCCAUGCCCACUGUCCCUGUCCCUCACAUUCUAUCACUGUGACCUCUGGGGAGUGCCCAUUGACCUCAUCUUCCUUCACUAAUAUCUUAUUUCUUUCACCUGAUCCUGUCCUUUCCCCGUGACCUCUGACCUGUGGCCUUCCCUGGGUCCAGAACUCUUGCGGUCGCACUAGUGUGGAAUUCUCGGGUGUCAAGG
B9: ENSMUSG00000058297.201|Spock2 (ssRNA)
RNA: GGGAGUUCUACAGUCCGACGAUCGCUUCGAUAUCCGCAUGCUAAGGAAAUGGUUCCCUCUUGCCCCGACCAAUAGAAGGGCGUGUCCCCGAGACCCUUGUGAGGAACCACGGGGAGCUGUGACUUCCUGUGCCCAGAAGGUCCUGGAGGAGAGGCCCCAAAGCCUUAGUCCUCUCAGCCAUGACUUUCCUCUGUCUCAAGGGUCCCCAAGAUGGCCCUAGAAGAACCAUGCCCCAGACUCUAUUUAAAGCCCUAUAGCAUAUAUGAAUAGAGAACGGUGUAUCUAUCAGAGGGGACCACACUGCUCUUGCGGUCGCACUAGUGUGGAAUUCUCGGGUGUCAAGG
B10: ENSMUSG00000061578.1546|Ksr2|104:108 (ssRNA)
RNA: GGGAGUUCUACAGUCCGACGAUCGCUUCGAUAUCCGCAUGCUAAGAUCAUUUAUAAAGUUUUCUACACUUCUCAAAAAAAAAAAUAUUUCUAACCUUGGCUGUUGGACAGUCUGUGAGCCUGUGAGCCGGCAAGCCUGUUGUUUCUACACAUUAGUGCAAUGUUAGUGAGAAUCCAGUGUCUGAGUUAUUAAUGCCAAUAAAGAAUUUGAGAAUUACUGCAUCCGCUGCUGUCACUCCAGGUCAGAACUCUGCUGUUGUCUGUUGGAUGGAAGGAAGCUCCAGAGUGAGGAACAAUGGUUGCUCUCUUGCGGUCGCACUAGUGUGGAAUUCUCGGGUGUCAAGG
B11: ENSMUSG00000029636.29|Wasf3|57:61;103:107 (ssRNA)
RNA: GGGAGUUCUACAGUCCGACGAUCGCUUCGAUAUCCGCAUGCUAUCUCUGCACCCUCACAGUGGUAUUUCCCUGUAGCUUUAGUCCCUUUUGUAUUAACACACACAUUUGCUUCUGCACAUCCUUCUGGAUUUGUUGAGUAUUUACACACAAAUACUUAAGUGCCACAGAACACAGCACACCGUGCUGCACACCAGGAAACUCGCAGUAUUAGUGCAUCACCCUGGAACAGCAUCUUGCUUCCCUCUCAGCCGUGAGAGUCCCCUCUCCUGUCCAUCCUGAUUUGGUGGGCUUGCCACGUAUCUCUCUUGCGGUCGCACUAGUGUGGAAUUCUCGGGUGUCAAGG
B12: ENSMUSG00000029636.244|Wasf3 (ssRNA)
RNA: GGGAGUUCUACAGUCCGACGAUCGCUUCGAUAUCCGCAUGCUAUGACAGGGAAUGCCUGUGGGAUAAUUAAAAAUGGUUUUUGCUCAUGAGUUUGGGAUGUCACCCAGCCGCCCACAUCGCCUGCUAUGUGUGUGGACGCCUGUCCGCUUGGCCAGCUAUCCUGUAACACCUGCCAGUAGUAGGUUUUCCUCAUGUCACUAUGACAGUGAAAGCCCAUGUGCAAGCCCCUCCCUACGCCCUGCUUUGGCGUGUGUCUGAGUGCUCUGUGCUGCGCCAUGGCCAUCCUGGAGCCUGCGCACACGCUCUUGCGGUCGCACUAGUGUGGAAUUCUCGGGUGUCAAGG
B13: ENSMUSG00000061578.1047|Ksr2 (ssRNA)
RNA: GGGAGUUCUACAGUCCGACGAUCGCUUCGAUAUCCGCAUGCUACCUCUCCCUGGAGCUGGCAGCCAUGGUUGAUGGCUAUGGGAUACAAUGUGGAUCUUUAGAUGUGAAAGUCUGAUGACUCAAAUCAAAGUUUGGUUUUUCUUUUCUACUACUCUGAAGGAAAAUCUCAGCUUGGCUAUUUCUUCAUGUUUUAAAAAUGUCUUGACUUCUCUCAGCAACCAACUUCAGGUGCCAGGAUAUGAGAUGCUAAGGUUCAGGGGUGGUGGAGGUGAUUCUAUCCAGUGGCCAGCAAUACCCAAAAGCUCUUGCGGUCGCACUAGUGUGGAAUUCUCGGGUGUCAAGG

The assay deals with TDP-43 (Homo sapiens, UniProt Q13148 1-414). Put plainly: RNA Bind-n-Seq with designed 260-mer pool; 25 mM Tris-HCl, 150 mM KCl, 3 mM MgCl2, BSA (printed 500 mg/mL), 20 units/mL SUPERase IN; pH not stated; 500 nM RNA pool, 1 h, 4 C; TDP-43 5, 50, 500 nM; high values mean tight binding. To be noted: protein: recombinant; tags: SBP (GST cleaved off with PreScission; pGEX-GST-SBP). The procedure, abridged: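 An in vitro-transcribed pool of 260-nt 3′ UTR oligos (500 nM) was incubated for 1 h at 4 °C with recombinant SBP-tagged TDP-43 at 5, 50 or 500 nM held on streptavidin beads. The buffer contained 25 mM Tris-HCl, 150 mM KCl, 3 mM MgCl2, BSA and SUPERase IN. Biotin-eluted bound RNA was sequenced, and binding, R, is each oligo's normalized read abundance in the bound sample over that in input.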
Sequence of TDP-43 (Q13148 whole entry): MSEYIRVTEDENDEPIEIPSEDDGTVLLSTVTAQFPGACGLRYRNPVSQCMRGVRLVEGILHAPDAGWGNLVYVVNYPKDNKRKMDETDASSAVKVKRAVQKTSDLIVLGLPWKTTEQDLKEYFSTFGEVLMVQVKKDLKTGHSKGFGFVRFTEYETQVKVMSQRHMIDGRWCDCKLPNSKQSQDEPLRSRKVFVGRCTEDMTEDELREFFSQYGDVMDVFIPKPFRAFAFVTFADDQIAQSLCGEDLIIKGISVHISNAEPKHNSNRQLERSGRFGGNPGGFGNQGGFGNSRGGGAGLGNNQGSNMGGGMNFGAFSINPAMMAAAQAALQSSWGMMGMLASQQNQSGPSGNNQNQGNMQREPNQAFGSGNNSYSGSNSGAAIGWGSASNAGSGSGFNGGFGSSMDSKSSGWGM
Regarding B1, the binding signal was 0.542 R (bound/input frequency ratio).

With B2, the binding signal is 0.427 R (bound/input frequency ratio).

With B3, the binding signal is 7.08 R (bound/input frequency ratio).

Regarding B4, the binding signal was 7.21 R (bound/input frequency ratio).

In the case of B5, the binding signal was 8.67 R (bound/input frequency ratio).

As for B6, the binding signal is 0.911 R (bound/input frequency ratio).

B7: the binding signal is 0.0673 R (bound/input frequency ratio).

As to B8, the binding signal is 2.09 R (bound/input frequency ratio).

B9: the binding signal was 0.372 R (bound/input frequency ratio).

As to B10, the binding signal is 0.542 R (bound/input frequency ratio).

On to B11, for which the binding signal was 0.499 R (bound/input frequency ratio).

On to B12, for which the binding signal is 0.625 R (bound/input frequency ratio).

For B13, the binding signal is 0.12 R (bound/input frequency ratio).
